# PubChem BioAssay (NCI)
# Compounds without any hit were thinned out: in the full panel of roughly 79,000, 15% have a hit. Unmarked numbers belong to inactive results. Active and inactive are the calls of the source. Cut-off read from the data, not from the text of the source: active = growth inhibition above about 70%; inactive = the rest.
# Columns and labels:
# [1] = NCI Yeast Anticancer Drug Screen. Data for the rad52 strain (AID 147);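 note: 0% = growth of vehicle-treated control cultures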; settings: S. cerevisiae rad52 mutant growth inhibition, hits give high values
# Procedure, shortened: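 Here a repair-compromised yeast strain receives each compound; its growth is then quantified and normalised to vehicle-only controls.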
# [2] = NCI Yeast Anticancer Drug Screen. Data for the wt1 strain (AID 149);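 note: 0% = growth of vehicle-treated wt1 cultures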; settings: S. cerevisiae wt1 strain (SPY 50644) growth inhibition, hits give high values
# Procedure, shortened: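 Using yeast strain wt1, compound-induced growth inhibition was determined against vehicle-treated cultures.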
# [3] = NCI Yeast Anticancer Drug Screen. Data for the rad50EPP+ strain (AID 151);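 note: 0% = growth of vehicle-treated control cultures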; settings: S. cerevisiae rad50 mutant strain, hits give high values
# Procedure, shortened: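 Read-out is yeast growth inhibition relative to vehicle; cells used were the rad50EPP+ strain.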
# [4] = NCI Yeast Anticancer Drug Screen. Data for the mgt1 strain (AID 153); settings: S. cerevisiae mgt1 mutant growth inhibition, hits give high values
# Procedure, shortened: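 Measured: inhibition of mgt1 yeast growth by compound, normalized to vehicle-treated cultures.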
# [5] = NCI Yeast Anticancer Drug Screen. Data for the rad50 strain (AID 155);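 note: 0% = growth of vehicle-only cultures of the same strain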; settings: S. cerevisiae rad50 strain growth inhibition, hits give high values
# Procedure, shortened: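 Relative growth inhibition (compound vs vehicle) was measured in yeast with a defined repair-gene alteration.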
# [6] = NCI Yeast Anticancer Drug Screen. Data for the mec2-1 strain (AID 157); settings: S. cerevisiae mec2-1 strain, hits give high values
# Procedure, shortened: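 Using mec2-1 yeast: add compound, measure growth, express inhibition versus vehicle-treated cultures.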
# [7] = NCI Yeast Anticancer Drug Screen. Data for the rad14 strain (AID 159);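 note: 0% = growth of vehicle-treated control cultures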; settings: S. cerevisiae rad14 strain growth inhibition, hits give high values
# Procedure, shortened: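 Screen for anticancer potential: a yeast strain altered in DNA damage repair is grown with compound, and reduced growth is quantified against vehicle controls.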
# [8] = NCI Yeast Anticancer Drug Screen. Data for the sgs1 mgt1 strain (AID 161);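 note: 0% = growth of cultures given vehicle only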; settings: S. cerevisiae sgs1 mgt1 strain, hits give high values
# Procedure, shortened: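 This yeast growth screen uses a strain with defined DNA-repair lesions; compound-treated growth is compared with vehicle-treated growth.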
# [9] = NCI Yeast Anticancer Drug Screen. Data for the CLN2oe strain (AID 163);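 note: 0% = growth of vehicle-only control cultures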; settings: S. cerevisiae CLN2oe strain, hits give high values
# Procedure, shortened: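 Whole-cell yeast growth assay. A strain engineered for altered cell-cycle control received compound, and inhibition relative to vehicle-treated cultures was recorded.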
# [10] = NCI Yeast Anticancer Drug Screen. Data for the bub3 strain (AID 167); settings: S. cerevisiae bub3 mutant strain, hits give high values
# Procedure, shortened: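 Screening used yeast with an engineered genetic alteration affecting cell cycle control. Compound-exposed cultures were compared with vehicle cultures, and reduced growth was taken as inhibition.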
# [11] = NCI Yeast Anticancer Drug Screen. Data for the wt2 strain (AID 169);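 note: 0% = growth of vehicle-treated yeast cultures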; settings: S. cerevisiae wt2 strain growth inhibition, hits give high values
# Procedure, shortened: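 Treated yeast vs. vehicle-treated yeast: growth inhibition determined.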
# [12] = NCI Yeast Anticancer Drug Screen. Data for the mlh1 strain (AID 171);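 note: 0% = growth of vehicle-treated control cultures of the same strain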; settings: S. cerevisiae mlh1 strain growth inhibition, hits give high values
# Procedure, shortened: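 A yeast strain with a defined genetic lesion serves as the test organism. Cultures receive compound or vehicle, and growth is measured.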
# [13] = NCI Yeast Anticancer Drug Screen. Data for the sgs1 strain (AID 173);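 note: 0% = growth of vehicle-only control cultures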; settings: S. cerevisiae sgs1 mutant, hits give high values
# Procedure, shortened: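 A genetically defined yeast mutant is incubated with the test compound, and its growth is compared to that of the same strain given vehicle.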
# [14] = NCI Yeast Anticancer Drug Screen. Data for the mlh1 rad18 strain (AID 175); settings: S. cerevisiae mlh1 rad18 strain growth inhibition, hits give high values
# Procedure, shortened: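 Steps: expose repair-defective yeast to compound; measure growth; express inhibition against vehicle-treated controls.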
# [15] = at 5.0 µM (retest, dose inferred, filed as 0.5)
# [16] = at 50.0 µM (retest, dose inferred, filed as 5.0)
smiles,measurement,setting,value
COc1cc(/C=C2\NC(=O)N(/C=C3\C(=O)Oc4ccccc4C3=O)C2=O)ccc1O,growth inhibition,[1]; at 1.2 µM,-3%
same,growth inhibition,[1]; at 3.7 µM,1%
same,growth inhibition,[1]; at 11.0 µM,16%
same,growth inhibition,[1]; at 33.0 µM,79% (active)
same,growth inhibition,[1]; at 100.0 µM,96% (active)
same,growth inhibition,[2]; at 1.2 µM,2%
same,growth inhibition,[2]; at 3.7 µM,3%
same,growth inhibition,[2]; at 11.0 µM,3%
same,growth inhibition,[2]; at 33.0 µM,63%
same,growth inhibition,[2]; at 100.0 µM,95% (active)
same,growth inhibition,[3]; at 1.2 µM,-1%
same,growth inhibition,[3]; at 3.7 µM,-1%
same,growth inhibition,[3]; at 11.0 µM,1%
same,growth inhibition,[3]; at 33.0 µM,4%
same,growth inhibition,[3]; at 100.0 µM,3%
same,growth inhibition,[4]; at 1.2 µM,-3%
same,growth inhibition,[4]; at 3.7 µM,-3%
same,growth inhibition,[4]; at 11.0 µM,4%
same,growth inhibition,[4]; at 33.0 µM,62%
same,growth inhibition,[4]; at 100.0 µM,94% (active)
same,growth inhibition,[5]; at 1.2 µM,-6%
same,growth inhibition,[5]; at 3.7 µM,-17%
same,growth inhibition,[5]; [15],-1%
same,growth inhibition,[5]; at 11.0 µM,-9%
same,growth inhibition,[5]; at 33.0 µM,75% (active)
same,growth inhibition,[5]; [16],95% (active)
same,growth inhibition,[5]; at 50.0 µM,88.4% (active)
same,growth inhibition,[5]; at 100.0 µM,95% (active)
same,growth inhibition,[6]; at 1.2 µM,-1%
same,growth inhibition,[6]; at 3.7 µM,-3%
same,growth inhibition,[6]; [15],-4%
same,growth inhibition,[6]; at 11.0 µM,5%
same,growth inhibition,[6]; at 33.0 µM,68%
same,growth inhibition,[6]; [16],97% (active)
same,growth inhibition,[6]; at 50.0 µM,77.5% (active)
same,growth inhibition,[6]; at 100.0 µM,96% (active)
same,growth inhibition,[7]; at 1.2 µM,-2%
same,growth inhibition,[7]; at 3.7 µM,-2%
same,growth inhibition,[7]; at 11.0 µM,3%
same,growth inhibition,[7]; at 33.0 µM,64%
same,growth inhibition,[7]; at 100.0 µM,93% (active)
same,growth inhibition,[8]; [15],-11%
same,growth inhibition,[8]; [16],92% (active)
same,growth inhibition,[8]; at 50.0 µM,93.9% (active)
same,growth inhibition,[9]; at 1.2 µM,0%
same,growth inhibition,[9]; at 3.7 µM,1%
same,growth inhibition,[9]; at 11.0 µM,15%
same,growth inhibition,[9]; at 33.0 µM,86% (active)
same,growth inhibition,[9]; at 100.0 µM,96% (active)
same,growth inhibition,[10]; at 1.2 µM,-3%
same,growth inhibition,[10]; at 3.7 µM,-2%
same,growth inhibition,[10]; [15],-16%
same,growth inhibition,[10]; at 11.0 µM,1%
same,growth inhibition,[10]; at 33.0 µM,69%
same,growth inhibition,[10]; [16],90% (active)
same,growth inhibition,[10]; at 50.0 µM,90.8% (active)
same,growth inhibition,[10]; at 100.0 µM,93% (active)
same,growth inhibition,[11]; at 1.2 µM,-1%
same,growth inhibition,[11]; at 3.7 µM,0%
same,growth inhibition,[11]; at 11.0 µM,7%
same,growth inhibition,[11]; at 33.0 µM,87% (active)
same,growth inhibition,[11]; at 100.0 µM,98% (active)
same,growth inhibition,[12]; at 1.2 µM,-1%
same,growth inhibition,[12]; at 3.7 µM,0%
same,growth inhibition,[12]; at 11.0 µM,6%
same,growth inhibition,[12]; at 33.0 µM,82% (active)
same,growth inhibition,[12]; at 100.0 µM,96% (active)
same,growth inhibition,[13]; at 1.2 µM,-1%
same,growth inhibition,[13]; at 3.7 µM,-1%
same,growth inhibition,[13]; at 11.0 µM,14%
same,growth inhibition,[13]; at 33.0 µM,89% (active)
same,growth inhibition,[13]; at 100.0 µM,97% (active)
same,growth inhibition,[14]; [15],4%
same,growth inhibition,[14]; [16],95% (active)
same,growth inhibition,[14]; at 50.0 µM,89.5% (active)
